From PubChem BioAssay (Tox21)
Results filed as inconclusive are left out. Where a call stands in place of a potency, no number is given. Unmarked numbers belong to inactive results. Calls of active or inactive are those of the source. The call rests on the fitted dose curve; in most records, active means well fitted cell-killing curve with a large enough effect in the repeat runs; inconclusive means weak or mixed curves, or effect the other way; inactive means no such curve, though single readings can be large or run the other way.
Potency means the concentration at half of the fitted maximal effect.

Experiment: qHTS assay to identify small molecule antagonists of the retinoid-related orphan receptor gamma (ROR-gamma) signaling pathway - cell viability counter screen (AID 1159520); further: nearly all actives have a fitted effect of over 50% in size
Conditions: Tet-on RORgamma CHO cells viability, ATP luminescence, 16 h; series mostly up to 92.4 µM
Text: U.S. Tox21 Program National Center for Advancing Translational Sciences [NCATS] NIH Chemical Genomics Center [NCGC] U.S. Environmental Protection Agency [EPA] National Institutes of Environmental Health Sciences [NIEHS] National Toxicology Program [NTP] U.S. Food and Drug Administration [FDA] Tox21 Assay Overview: Nuclear steroid hormone receptors are involved in many biological processes including inflammatory responses, cell proliferation, and apoptosis. Environmental factors or compounds disrupting these nuclear receptor pathways and gene expression may promote susceptibility to immunotoxicants and autoimmune diseases. One important group of these expression factors are the retinoid-related orphan receptors. To assess compounds that may interfere with the retinoid-related orphan receptor gamma (ROR-gamma) transcription factor, a cell-based luciferase assay was used. The CHO cell-based assay utilizes a TET-inducible ROR expression factor and ROR response element-LUC reporter gene. Reporter gene activity was induced using Doxycycline Hyclate and measured after 16 hr incubation. Tet-on ROR gamma CHO cells were used to screen against the Tox21 10K compound library for cytotoxicity by measuring the viability of the cells based on the quantitation of the ATP.
Tox21 Assay Protocol Summary: Tet-on ROR gamma CHO cells were dispensed at 1,000 cells in 4 uL of culture medium per well into white wall/solid bottom 1536-well plates using a Multidrop Combi (Thermo Scientific, Waltham, MA) dispenser. Following incubation at 37 C and 5% CO2 for 4 hr, 23 nL of compounds dissolved in DMSO, positive controls or DMSO only were transferred by a Pintool station (Kalypsys, San Diego, CA) and after 2 hr incubation at 37 C, one ul of 1 uM (final concentration) of Doxycycline Hyclate was added to all the wells by using a Flying Reagent Dispenser (FRD) (Aurora Discovery, San Diego, CA). After 16 hr incubation at 37 C and 5% CO2, 5 uL of CellTiter-Glo reagent (Promega Corporation, Madison, WI) was added to each assay plate using FRD. After 30 min incubation at room temperature, luminescence was quantified on a ViewLux plate reader (Perkin Elmer, Waltham, MA).
With `CCCCCCCCCC(=O)N(C)C` the Potency was “inactive”.
For `CN(C)CCN1CCOCC1`, the Potency was “inactive”.
In the case of `CC1CCCCC1`, the Potency is reported as “inactive”.
With `CC[N+](CC)(CC)Cc1ccccc1` the Potency was “inactive”.
In the case of `CCCCN(C)C`, the Potency is reported as “inactive”.
With `O=C1OC(=O)c2ccc3c4c(ccc1c24)C(=O)OC3=O` the Potency was “inactive”.
In the case of `CCCCCCCOC(=O)c1ccccc1C(=O)OCCCCCCC`, the Potency is reported as “inactive”.
With `CC(C)OC(=O)c1cc(C(=O)OC(C)C)cc([N+](=O)[O-])c1` the Potency was “inactive”.
For `CCC(C)c1ccccc1` (stereo not given), the Potency was “inactive”.
For `O=C1Nc2ccc(Cl)cc2[C@@](C#CC2CC2)(C(F)(F)F)O1`, the Potency was 29.8 µM (active).
For `O=C(c1ccccc1)c1cc(Cl)ccc1O`, the Potency was “inactive”.
In the case of `Brc1ccccc1-c1ccccc1`, the Potency is reported as “inactive”.
In the case of `CC(C)(c1cc(Br)c(O)c(Br)c1)c1cc(Br)c(O)c(Br)c1`, the Potency is reported as 60.9 µM (active).
With `CN1CN(C)CN(C)C1` the Potency was “inactive”.
With `Cc1cccc(N(C)C)c1` the Potency was “inactive”.
In the case of `CC1CNCC(C)O1` (stereo not given), the Potency is reported as “inactive”.
In the case of `Oc1ccc(-c2ccc(O)cc2)cc1`, the Potency is reported as “inactive”.
In the case of `Cc1cn[nH]c1`, the Potency is reported as “inactive”.
For `CC(=O)OC1CCCCC1`, the Potency was “inactive”.
For `COc1ccccc1C=O`, the Potency was “inactive”.
For `CN(C)c1ccc(N=Nc2ccccc2C(=O)O)cc1`, the Potency was 13.7 µM (active).
For `CCN(CC)CCNc1ccc(CO)c2sc3ccccc3c(=O)c12`, the Potency was “inactive”.
For `C[Si](C)(C)Cl`, the Potency was “inactive”.
For `c1cc[nH]c1`, the Potency was “inactive”.
For `CCc1c(C(=O)O)c(=O)cnn1-c1ccc(Cl)cc1`, the Potency was “inactive”.
In the case of `Cc1oc(-c2ccccc2)nc1CCOc1ccc(C[C@H](Nc2ccccc2C(=O)c2ccccc2)C(=O)O)cc1`, the Potency is reported as 61.1 µM (active).
In the case of `CC(COC(=O)c1ccccc1)OC(=O)c1ccccc1` (stereo not given), the Potency is reported as “inactive”.
In the case of `OCCC(O)CO` (stereo not given), the Potency is reported as “inactive”.
With `CCc1ccc(O)c(C(C)(C)C)c1` the Potency was “inactive”.
For `O=C(O)CCn1c2c(c3ccccc31)C[C@H](NS(=O)(=O)c1ccc(F)cc1)CC2`, the Potency was “inactive”.
For `CCC1CCCCC1`, the Potency was “inactive”.
For `C=C/C=C/C=C/CCCCC`, the activity, negative = cytotoxicity was -9.56% [at 19 µM].
With `CN(Cc1cc(Br)cc(Br)c1N)C1CCCCC1` the Potency was “inactive”.
In the case of `CCCCNc1c(C(=O)OCC)c(C)nc2c1cnn2CC`, the Potency is reported as “inactive”.
With `Clc1cc(Cl)c(-c2c(Cl)c(Cl)cc(Cl)c2Cl)cc1Cl` the Potency was “inactive”.
With `CN(C)CCOC(c1ccccc1)c1ccccc1` (tested in a mixture with another compound) the Potency was “inactive”.
For `c1cc2c3c(c1)ccc1cccc(c13)C2`, the Potency was “inactive”.
In the case of `C=CC(=O)OCCN(CC)CC`, the Potency is reported as “inactive”.
With `CCCCCCCC(C)=O` the Potency was “inactive”.
Work on `COc1cc(C(C)C)c2c(c1)S(=O)(=O)N(COc1cc(=O)n3cccc(OCCN4CCCCC4)c3n1)C2=O` yielded an activity, negative = cytotoxicity of -0.0922% [at 19 µM].
